# High-throughput results as filed in PubChem.
# Sm TGR inh: S. mansoni TGR enzyme inhibition | Q962Y6 | purified TGR, DTNB reduction, TNB absorbance 405 nm | Potency, µM (series often up to 114 µM), for inactives: top-dose activity change, negative = inhibition, usual class: inhibitors | hit rate 3% among 360,000; also: % is scaled to controls: 0 for no effect and ±100 for the full control effect; nearly all actives have a fitted effect of over 60% in size
#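 TGR 20 nM + NADPH 100 uM (dispensed conc.), cpd preinc 15 min RT; start with NADPH (500 uM addition) then DTNB (15 mM addition). Kinetic TNB absorbance, 405 nm filter. Four-parameter Hill fit across titration.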
# Pf growth 96h: P. falciparum growth inhibition at 96 hour, primary screen for plastid delayed-death inhibitors; P. falciparum luciferase reporter growth, 96 h; hit rate 6.9% among 320,000; Potency, µM (titrated, usually from 28.7 µM), for the others: at the highest dose activity change, negative = inhibition, most hits filed as inhibitors; AID 504834; also: % is scaled to controls: 0 for no effect and ±100 for the full control effect
#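 P. falciparum expressing integrated firefly luciferase, in erythrocytes at 2% hematocrit, 0.05% parasitemia, incubated with compounds 96 h at 37 C, 5% CO2. Growth inhibition read as loss of luminescence; two-generation exposure targets delayed-death apicoplast inhibitors.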
# SARS PLpro yeast: inhibitors of SARS-CoV papain-like protease in yeast. S. cerevisiae expressing SARS-CoV PLpro, growth rescue. Potency, µM (titrated, usually from 32.9 µM), without a hit: at the top dose activity, positive = growth rescue, most hits filed as activators. hit rate 0.19% among 330,000. AID 485353; calls by dose curve; also: 0% is about no effect; nearly all actives have a fitted effect of over 55% in size
# Pf growth 48h: P. falciparum growth inhibition at 48 hours (one generation). P. falciparum luciferase growth in erythrocytes, 48 h. Potency, µM (highest dose often 28.7 µM), for the others: at the top dose activity change, negative = inhibition, usual class: inhibitors. hit rate 5.9% among 310,000; also: % is scaled to controls: 0 for no effect and ±100 for the full control effect
#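 Luminescence readout; reporter = integrated firefly luciferase in P. falciparum. RBC culture at 2% hematocrit, 0.1% parasitemia final, 37 C/5% CO2; decreased signal taken as growth inhibition.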
# * = called active by the depositor; ? = inconclusive; nt = not tested or not shown; [ ] = dose if it differs, or a comment. The list is not random: actives were taken first. Their share in the collection is about 12%. Unless noted, calls follow the shape of the dose curve; as a rule, active = well fitted curve in the direction sought with a large enough effect; inconclusive = small, poorly fitted or top-dose-only effect, or another doubt; inactive = no such curve, though single readings can be large; an effect the other way counts as inactive or inconclusive. Potency is read from the fitted curve at half-maximal effect.
SMILES,Sm TGR inh,Pf growth 96h,SARS PLpro yeast,Pf growth 48h
CCc1ccc(OC(C)C(=O)Nc2ccc(S(=O)(=O)Nc3nccs3)cc2)cc1 (stereo unspecified),8%,?,-1%,12%
CCOC(=O)c1c(N2C(=O)C3C4C=CC(O4)C3C2=O)sc2c1CCCC2 (stereo unspecified),3.2µM*,34%,nt,15%
NC(=O)C(=CNc1nc(-c2ccc(Cl)c(Cl)c2)cs1)C(N)=O,2.2µM*,?,2%,?
Cn1c(=O)[nH]c(=O)c2c1nc(N1CCCCCC1)n2CCCSc1nnnn1-c1ccccc1,-2%,2.3µM*,8%,?
COC/C=C/C1=CC2=CC(=O)C(C)(OC(=O)c3ccco3)C(=O)C2=CO1 (stereo unspecified),3.2µM*,72%,-2%,35%
Cc1c(Cl)cccc1NC(=O)C(C)n1c(=O)cc(C)c2c(C)nn(-c3ccccc3)c21 (stereo unspecified),44%,nt,nt,nt
CC(C)CNC(=O)COC(=O)c1cc(S(=O)(=O)N2CCCCC2)ccc1N1CCOCC1,-6%,?,3%,?
CCCCN1CC(c2nc3ccccc3n2CCCCOc2c(C)cccc2C)CC1=O (stereo unspecified),8%,nt,nt,nt
Cc1cc(NC(=O)C(C)SCC(=O)Nc2nc3c(F)cc(F)cc3s2)no1 (stereo unspecified),-18%,?,7%,?
O=C(Nc1cc(Cl)ccc1-n1cncn1)c1ccc([N+](=O)[O-])o1,?,?,2%,?
Cn1nc(C(F)(F)F)c(C(=O)Nc2ccc(F)cc2F)c1Sc1cccc(Cl)c1,-11%,?,4%,?
COc1ccc(C(=O)CCS(=O)(=O)c2ccc(C)cc2)cc1OC,0.45µM*,44%,-12%,11%
CC1CC(C)CN(CCCNC(=O)c2ccc3c(c2)ncn3C2CCCC2)C1 (stereo unspecified),2%,10µM*,17%,?
CC(C)Oc1ccccc1/C=N/NC(=O)c1ccc(F)cc1,8%,-7%,-3%,16%
CCOc1ccccc1NC(=S)NC1CC2CCC1C2 (stereo unspecified),-27%,5.2µM*,-2%,?
Cc1cc(C)cc(Nc2cc(C(=O)NCc3ccccc3)c3ccccc3n2)c1,35µM*,nt,nt,nt
CC(=O)/C=C/n1c(=S)oc2ccccc21,2.5µM*,-81%,-82%,?
COc1cc(NC(=O)c2ccccc2)ccc1NC(=O)Cc1ccccc1,0%,-23%,1%,-8%
Cc1ccc(C)c(-n2nnc(-c3nc(-c4ccc(Cl)cc4)no3)c2N)c1,2%,nt,nt,nt
COc1ccc(-c2c(C#N)c(N)nc3sc(C(=O)c4ccccc4)c(N)c23)cc1,0%,-10%,9%,9.3µM*
Cn1c(=O)[nH]c(=O)c2c1nc(N1CCOCC1)n2CC(O)COc1ccc2ccccc2c1 (stereo unspecified),-3%,6.6µM*,6%,-10%
CCn1c(CN2CCOCC2)nnc1SCC(=O)Nc1ccccc1Cl,-3%,14%,3%,13%
O=C(CSc1ccc(-c2ccccc2)nn1)NC1CCCCC1,-22%,49%,nt,15%
Cc1cc(OC(C)C(=O)N2CCN(c3ccccc3)CC2)c2c(C)c(C)c(=O)oc2c1 (stereo unspecified),-12%,13µM*,-2%,9.3µM*
CCN1CCN(C(=O)c2ccccc2N(Cc2ccccc2)S(=O)(=O)c2ccc(C)cc2)CC1,-1%,15µM*,-3%,nt
SMILES,Sm TGR inh,Pf growth 96h,SARS PLpro yeast,Pf growth 48h
O=C(NCCCN1CCCC1)c1ccc2c(c1)N(Cc1cccc(Cl)c1)C(=O)c1ccccc1S2=O (stereo unspecified),-17%,0%,-9%,3.3µM*
COC(=O)c1cc(CSc2nnc(NC3CCCCC3)s2)oc1C,45µM*,nt,-13%,?
COc1cc(OC)cc(C(=O)NC(c2ccccc2)c2ccccc2)c1,1%,12µM*,?,?
COc1ccc(OC)c(C(=O)CCCC(=O)c2cc(OC)ccc2OC)c1,-6%,?,-3%,?
O=C(OCn1nnc2ccccc2c1=O)c1cccc(S(=O)(=O)N2CCOCC2)c1,-20%,-27%,-7%,?
Cc1ccc(-c2nc(CS(=O)CC(=O)NCc3ccc4c(c3)OCO4)c(C)o2)cc1 (stereo unspecified),22µM*,28%,2%,3%
Cc1ccnc(NC(=O)C2CCN(S(=O)(=O)c3ccc4c(c3)CC(C)N4C(=O)C3CCC3)CC2)c1 (stereo unspecified),-8%,?,0%,10µM*
O=C(/C=C/c1ccc2c(c1)OCO2)NC1CCCC1,-11%,50%,-3%,-8%
COC(=O)c1c(NC(=O)c2cc(=O)c3ccc(C)c(C)c3o2)sc2c1CCCC2,1%,nt,nt,nt
OCCN1CCN(c2cc(-c3ccccc3)c3ccccc3n2)CC1,-7%,13µM*,6%,?
Cn1c(=O)c2cc(S(=O)(=O)NC(Cc3ccccc3)C(=O)NCc3ccco3)ccc2n(C)c1=O (stereo unspecified),40µM*,17%,10%,nt
COC(=O)c1cc2ccccc2c(-c2c(OC)c(C(=O)OC)cc3ccccc23)c1OC,-16%,12µM*,-22%,?
Cc1ccc(-c2csc(Nc3ccccc3)[n+]2CCc2ccccc2)cc1,14%,2.1µM*,-4%,12µM*
Cc1ccc(/C=C/c2onc(C)c2S(=O)(=O)N2CCC(C(=O)N3CCN(c4cccc(C)c4)C(C)C3)CC2)cc1 (stereo unspecified),10%,nt,nt,nt
CCN1CCN(c2cc(C)c3cc(NC(=O)c4ccc(C)c(C)c4)ccc3n2)CC1,-10%,?,0%,2.1µM*
Cc1ccc(Cn2nnc3c(=O)[nH]c(C4CCN(S(=O)(=O)Cc5ccccc5)CC4)nc32)cc1,-16%,147%,4%,?
O=C(COc1ccccc1-c1ccccc1)NCc1cccc(Cl)c1,2%,13µM*,-49%,?
O=C1/C(=C/N(C(=O)c2ccco2)c2ccc(Cl)cc2)Sc2ccccc21,40µM*,0%,-12%,92%
O=C(c1ccco1)N1CCN(c2nc(C(F)(F)F)nc3c2nnn3Cc2ccccc2)CC1,-8%,nt,-24%,9.3µM*
Cc1ccc(CNC(=O)C2CCN(S(=O)(=O)c3ccc4c(c3)CC(C)N4C(=O)C3CCC3)CC2)o1 (stereo unspecified),40µM*,?,2%,?
Cc1ccccc1-n1c(SCc2c(C)noc2C)nnc1-c1c[nH]c2ccccc12,7%,15µM*,-5%,?
CC(C)(C)C(=O)Nc1ccc(Sc2ccc([N+](=O)[O-])cc2)cc1,4%,2.3µM*,-9%,?
CCOC(=O)c1cnc2ccccc2c1NCc1ccco1,-28%,?,-2%,?
Cc1ccc(S(=O)(=O)NCC(=O)OCC(=O)c2cccs2)cc1,15%,13µM*,-1%,-2%
COc1ccc(C)cc1NC(=O)c1ccc(=O)n(Cc2ccccc2)c1,3%,nt,nt,nt
